Assay outcomes: PubChem, National Center for Advancing Translational Sciences (NCATS)
In the library only some 3.8% were active in any assay of this set; here they are far more common.
CBFb-RUNX1 inh = qHTS Assay for Compounds Blocking the Interaction Between CBF-beta and RUNX1 for the Treatment of Acute Myeloid Leukemia. Runt-related transcription factor 1 (Homo sapiens) + Core-binding factor subunit beta …. AlphaScreen CBFb-His/RUNX1-biotin binding, biochemical. Potency, µM (highest dose often 59.8 µM), for inactives: at the highest dose activity, negative = inhibition, most hits filed as inhibitors. 230,000 tested, under 10 active. AID 1477, 2009; further: % of control where 0% means no effect
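Read-out: AlphaScreen. Format: His-CBF-beta with biotinylated RUNX1 (30 nM each) preincubated 20 min, compound 15 min, Ni-chelate plus streptavidin beads 90 min; room temperature throughout.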
hERG WT inh = qHTS for Inhibitors of KCHN2 3.1: Wildtype qHTS; activity change, % at 1.84 µM; 0.37% of 340,000 active; Voltage-gated inwardly rectifying potassium channel KCNH2 (Homo sapiens), Q12809; U2OS, BacMam KCNH2, thallium flux FluxOr; hits give low values;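 active means maximum activity change below -70%; inconclusive means maximum activity change between -70% and -50%; inactive means maximum activity change above -50%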; further: on the % scale 0 is the no-effect control and ±100 the full control effect
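U2OS cells were transduced with wild-type KCNH2 virus (2.03 x 10^8 / mL) for 4 h at room temperature, then cultured overnight at 37 C. Thallium flux was read with FluxOr dye. Rate constants were normalized to DMSO controls.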
VDR inh = Inhibitors of the vitamin D receptor (VDR): qHTS; Vitamin D3 receptor (Homo sapiens), P11473; VDR-SRC2-3 peptide fluorescence polarization, 2 h; Potency, µM, inactives show max response, negative = inhibition, usual class: inhibitors; 0.93% of 400,000 active; further: potency means the concentration at half of the fitted maximal effect; on the % scale 0 is the no-effect control and ±100 the full control effect
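FP read-out; VDR + SRC2-3 coactivator peptide; 23 nl compound by pintool; 2 h RT incubation; reagents held at 4 deg C, protected from light.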
KCNH2 3.1 block = qHTS for Inhibitors of KCHN2 3.1: Mutant qHTS; U2OS KCNH2 3.1, thallium flux FluxOr; hits give low values; activity change, % (tested at about 1.8 µM); 0.95% of 340,000 active; AID 720553, 2013;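 active means maximum activity change below -70%; inconclusive means maximum activity change from -70% to -50%; inactive means maximum activity change above -50%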;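 further: thallium influx rate constant from kinetic fluorescence after stimulation buffer; on the % scale 0 is the no-effect control and ±100 the full control effect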
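Virally transduced U2OS (3.1 isoform, 4 h infection in dark at RT) → overnight 37 C → FluxOr + Red40 in HBSS/HEPES, 45 min → stimulation buffer, 2 min kinetic read → rate constant vs DMSO controls.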
PLK1 PBD block = qHTS for Inhibitors of PLK1-PDB (polo-like kinase 1 - polo-box domain): Primary Screen | Serine/threonine-protein kinase PLK1 (Homo sapiens), P53350 | Potency, µM, inactives show max response, negative = inhibition, most hits filed as inhibitors | Plk1 PBD binding of FITC phosphopeptide, fluorescence polarization | AID 720504, 2013 | 2.8% of 360,000 active; further: potency means the concentration at half of the fitted maximal effect; series mostly up to about 57 µM; on the % scale 0 is the no-effect control and ±100 the full control effect; nearly all actives have a fitted effect of over 65% in size
MBNL1-CUG inh = qHTS Assay for Inhibitors of MBNL1-poly(CUG) RNA binding; TR-FRET MBNL1-His/biotin-(CUG)12 binding, 665/545 ratio; AID 2675, 2010; Muscleblind-like protein 1 (Homo sapiens), Q9NR56; 0.036% of 280,000 active; Potency, µM (highest dose often 57.5 µM), without a hit: at the top dose activity change, negative = inhibition, actives largely listed as inhibitors; active means well fitted inhibition curve with a large enough effect in the signal ratio, with a control signal flat, not every such curve was filed as active; inconclusive means small, poorly fitted or top-dose-only effect, or effect the other way, or a change in a side signal; inactive means no such curve, though single readings can be large or run the other way; the % refers to the signal ratio; further: potency means the concentration at half of the fitted maximal effect; on the % scale 0 is the no-effect control and ±100 the full control effect
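Ratiometric TR-FRET (665 over 545 nm, excitation 340 nm) tracks disruption of MBNL1-His/biotin-(CUG)12 complex after 60 min at room temperature, with compounds at 92 nM to 58 uM final.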
VDR confirm = qHTS for Inhibitors of the vitamin D receptor (VDR): Hit Validation in Primary Screen; VDR-coactivator inhibition assay, qHTS confirmation; AID 602199, 2012; 89% of 840 active; shares compounds with VDR inh; Potency, µM, usual class: inhibitors; further: potency means the concentration at half of the fitted maximal effect
VDR FP fluor = qHTS for Inhibitors of the vitamin D receptor (VDR): Hit Validation using a Fluorescein Assay; VDR-coactivator binding, fluorescein fluorescence polarization; shares compounds with VDR inh; 48% of 840 active; Potency, µM (series often up to 57.1 µM), for the others: at the highest dose activity change, negative = inhibition, hits mostly inhibitors; further: potency means the concentration at half of the fitted maximal effect
VDR bla = qHTS for Inhibitors of the vitamin D receptor (VDR): Hit Validation using a Beta-Lactamase Assay; AID 602202, 2012; Potency, µM (series often up to 46.1 µM), inactives show at the top dose activity change, negative = inhibition, actives largely listed as inhibitors; VDR beta-lactamase reporter cells, FRET ratio; cells co-treated with VDR agonist LG190178; shares compounds with VDR inh; 23% of 840 active; further: potency means the concentration at half of the fitted maximal effect; on the % scale 0 is the no-effect control and ±100 the full control effect
VDR viability = qHTS for Inhibitors of the vitamin D receptor (VDR): Hit Validation using a Cytotoxicity Assay; shares compounds with VDR inh; cytotoxicity counter-screen, cell viability, qHTS; Potency, µM (top dose mostly 48.3 µM), inactives show top-dose activity change, negative = cytotoxicity, usual class: cytotoxic; 18% of 840 active; AID 602204, 2012;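 further: potency means the concentration at half of the fitted maximal effect; plate controls were DMSO for no effect and high-concentration cycloheximide for full effect; nearly all actives have a fitted effect of over 75% in size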
Starred values were filed as active, the others as inactive; i = inactive; ? = inconclusive; . = not tested or not shown; [ ] = dose if it differs, or a comment. Unless noted, the call rests on the fitted dose curve; in most records, active means well fitted curve in the direction sought with a large enough effect; inconclusive means small, poorly fitted or top-dose-only effect, or another doubt; inactive means no such curve, though single readings can be large; an effect the other way counts as inactive or inconclusive.

SMILES | CBFb-RUNX1 inh | hERG WT inh | VDR inh | KCNH2 3.1 block | PLK1 PBD block | MBNL1-CUG inh | VDR confirm | VDR FP fluor | VDR bla | VDR viability
COc1ccccc1NC(c1cccnc1)c1ccc2cccnc2c1O (stereo unspecified) | . | 4.3 | 50.1µM* | 10.2 | 2.99µM* | -0.2% | 9.47* | ? | -12.3% | -6.8%
O=[N+]([O-])c1c(Nc2ccccc2O)cc(Cl)c2nonc12 | . | 0.1 | 44.7µM* | 2.2 | 2.99µM* | ? | 4.23* | ? | 4.61µM* | 13µM*
Cc1ccc(C(=O)/C=C/c2cc(Br)cc(Br)c2O)o1 | . | 1.7 | 8.91µM* | 4.8 | 26.7µM* | 18.8% | 3.77* | ? | ? | -17.1%
CCOc1ccc(C(C)=O)cc1N1C(=O)C2C3C=CC(C3)C2C1=O (stereo unspecified) | -11.2% | 8.3 | 16.1% | 8.3 | -16.3% | -0.4% | . | . | . | .
CCOc1cc(/C=N/NC(=O)c2nnn(-c3nonc3N)c2C)ccc1OCc1ccc(F)cc1 | . | -23.7 | -18.6% | -36.1 | -17.1% | 0.3% | . | . | . | .
CC(C)(C)OC(=O)N1CCC(c2c(C(=O)Nc3ccc4c(c3)OCO4)cnn2-c2ccc(F)cc2F)CC1 | . | . | 6.7% | . | . | . | . | . | . | .
CCOc1ccccc1NC(=O)c1nc(S(=O)(=O)Cc2ccccc2)ncc1Cl | . | -7.4 | 11.2µM* | -25.1 | ? | 1.6% | 6.7* | 3.16µM* | 6.51µM* | 8.2µM*
CNc1ccc(Br)cc(C(=O)/C=C/c2ccc(Cl)cc2Cl)c1=O | ? | -1.1 | ? | -19.1 | ? | 10.0% | 3.55* | ? | ? | 10.2%
COc1cc2c(cc1OC)C(COc1ccc3c(C)cc(=O)oc3c1)N(C(=O)c1ccc(C)cc1)CC2 (stereo unspecified) | . | . | 3.2% | . | . | . | . | . | . | .
CCOC(=O)c1ccc(NC(=O)c2nc(S(=O)(=O)Cc3ccccc3)ncc2Cl)cc1 | . | -2.1 | 31.6µM* | -6.8 | 11.9µM* | 17.9% | 13.4* | ? | 14.6µM* | 13µM*
COc1cccc(-c2ccc3ncnc(NCCN4CCOCC4)c3c2)c1 | . | . | 4.1% | . | . | . | . | . | . | .
CN(c1ccccc1)S(=O)(=O)c1ccc(NC(=O)c2nc(S(C)(=O)=O)ncc2Cl)cc1 | . | -17.2 | 20µM* | -31.2 | 16.8µM* | -3.1% | 3.77* | 3.55µM* | 3.66µM* | 8.2µM*
NC[C@H]1O[C@@H](n2cnc3c(N)ncnc32)[C@H](O)[C@@H]1O | . | . | -5.3% | . | . | . | . | . | . | .
O=C1ON=C(c2ccccc2)/C1=C/c1ccco1 | ? | -11.6 | ? | -10.4 | 1.06µM* | 12.7% | 8.44* | ? | -30.3% | ?
O=C(/C=C/c1cccc(Cl)c1)c1nc2ccccc2[nH]1 | -2.7% | -4.3 | 44.7µM* | -23.6 | ? | 15.1% | 8.44* | ? | ? | ?
CCCOc1ccc(Cl)cc1/C=C1/C(=O)ON=C1C | . | -6.0 | 25.1µM* | 18.3 | 2.38µM* | ? | 10.6* | 3.55µM* | 13.0% | ?
COc1ccc(C(=O)/C=C/C(=O)N(CC(=O)NC2CCCCC2)Cc2ccc(F)cc2)c(O)c1 | -0.6% | -3.4 | 79.4µM* | -10.1 | 4.23µM* | 8.2% | 10.6* | 4.47µM* | 13µM* | 9.2µM*
COc1ccc(N2CC(C(=O)Nc3nnc(SCC(=O)NCc4ccco4)s3)CC2=O)cc1 (stereo unspecified) | . | 8.1 | ? | -17.2 | ? | 5.2% | . | . | . | .
O=C(O)c1ccc(N=c2oc3cc(O)ccc3cc2C(=O)NCc2ccccc2)cc1 | -10.1% | . | -5.9% | 18.4 | ? | ? | . | . | . | .
C#CCOc1c(Cl)cc(/C=C2/C(=O)ON=C2C)cc1OCC | . | 0.6 | ? | 4.5 | 5.97µM* | 4.6% | 7.94* | 7.94µM* | -4.4% | 9.9%
COC(=O)c1ccccc1NC(=O)Cn1c(=O)n(CCC(=O)NCc2ccc3c(c2)OCO3)c(=O)c2ccccc21 | . | . | -6.4% | . | . | . | . | . | . | .
O=C(/C=C/c1c(F)cccc1Cl)c1ccc(F)cc1 | 6.3% | 3.1 | 44.7µM* | -8.5 | ? | 10.4% | 10.6* | 8.91µM* | 28.9% | -16.6%
CCN(CC)c1ccc(N=Cc2ccccc2[N+](=O)[O-])cc1 | -27.5% | 16.9 | ? | -6.9 | 4.1% | 11.4%[11.5 µM] | . | . | . | .
CCc1ccc(CNc2ncc(-c3cccc(OC)c3)n2C)cc1 | . | . | -5.7% | . | . | . | . | . | . | .
Cc1ccc(C2=NC(c3ccccc3)=Nc3ccc(Cl)cc3N2)cc1 | . | . | 13.3% | . | . | . | . | . | . | .
CS(=O)(=O)Cc1ccc(C(=O)NCC2(N3CCCCC3)CCCCC2)cc1 | . | 25.0 | -3.5% | 18.5 | -0.7% | -6.2% | . | . | . | .
CN1CCN2c3ccccc3CC3(C(=O)OC(C)(C)OC3=O)C2C1 (stereo unspecified) | . | . | -20.3% | . | . | . | . | . | . | .
Cc1ccc(CNC(=O)Cn2ncc3c(C)n(Cc4ccc(Cl)cc4)c(C)c3c2=O)cc1 | . | . | 14.6% | . | . | . | . | . | . | .
COc1cc(OC)c(/C=C/c2nccc3ccccc23)c(OC)c1 | . | . | . | . | . | . | 8.91* | 1.58µM* | 20.6µM* | ?
CCCc1nnc(NC(=O)c2nc(S(=O)(=O)Cc3ccc(C)cc3)ncc2Cl)s1 | . | -14.4 | 28.2µM* | -16.5 | -20.9% | 14.1% | ? | 7.94µM* | 18.4µM* | 20.6µM*
